Results taken from PubChem BioAssay (NCI).
About 83,000 compounds went through this panel and 20% of them were active in at least one assay; those are over-represented in the sample as a whole.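 Assay: single dose, 48 h. Readout: percent growth (0 = no net growth; negative = cell death). Active: <10.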 Active and inactive are the calls of the source.

system: A549/ATCC NSCLC; assay: NCI-60 one-dose screen, 48 h (100 = growth as untreated, 0 = no growth, -100 = all killed); conditions: 10 µM unless noted

Structure (SMILES) | growth
CC(=O)Oc1ccc(CCN2C(=O)CSC2=S)cc1 | 106% (inactive)
COc1cc(/C=N/n2cnc3oc(-c4ccccc4)cc3c2=N)cc(CN2CCOCC2)c1O | 80.1% (inactive)
CCOC(=O)/C=c1\sc2n(c1=O)C1C(NN=2)N(CC)C(=O)N1CC (centres undefined) | 62.1% (inactive)
CN(C)c1ccc(/C=N/Nc2nc(N/N=C/c3ccc(N(C)C)cc3)nc(N3CCOCC3)n2)cc1 | 74.9% (inactive)
COc1cc2oc(-c3cccc(NC(=O)c4cc(NC(=O)[C@H](C)NC(=O)OC(C)(C)C)ccc4C)c3)cc(=O)c2c(OC)c1OC | 80.5% (inactive)
CN1CCN(Cc2ccc(NC(=O)c3cncc(C#Cc4cnc5ccc(NC6CCOCC6)nn45)c3)cc2C(F)(F)F)CC1 | -14.2% (active)
O=C(Nc1ccc(Cl)cc1)Nc1nc2ccc([N+](=O)[O-])cc2s1 | 1.71% (active)
CCCCCCNC(=O)Oc1ccc(/C(=C(/C)c2ccc(OC)cc2)c2ccc(OCCN3CCCC3)cc2)cc1 | 73.3% (inactive)
O=c1c2ccccc2nc(COc2ccccc2)n1/N=C/C=C/c1ccccc1 | 100% (inactive)
CCCCCc1ccc(S(=O)(=O)N(C(C)=O)c2cccc(-c3csc(N(CCN4CCN(C)CC4)C(C)=O)n3)c2)cc1 | 39.5% (inactive)
O=C(NNc1nc2cc(F)c(F)cc2n2cccc12)c1ccncn1 | 18% (inactive)
O=C(CCCCCCN1CC(=O)N2[C@@H](c3cccc(Cl)c3)c3[nH]c4ccccc4c3C[C@H]2C1=O)NO | 79.6% (inactive)
O=C(/C=C/c1cn(-c2ccccc2)nc1-c1ccc(Cl)cc1)c1cc2ccccc2oc1=O | 88.7% (inactive)
COc1cc(/C=C/C(=O)c2ccc(NC(=O)COc3cccc4cccnc34)cc2)cc(OC)c1OC | 87.1% (inactive)
O=C(Nc1cccc(Cl)c1)Nc1nc2ccc([N+](=O)[O-])cc2s1 | 10% (inactive)
O=C(NNc1nc2cc(F)cc(F)c2n2cccc12)c1ccncn1 | 13.4% (inactive)
C[C@H]1[C@H](C)CC[C@]2(COC(=O)c3cccnc3)CC[C@]3(C)C(=CC[C@@H]4[C@@]5(C)CCCNC(C)(C)[C@@H]5CC[C@]43C)[C@H]12 | 78.6% (inactive)
CN1CCN(c2ccc(NC(=O)Nc3ccc4c(ccn4-c4cccc(C(N)=O)n4)c3)cc2C(F)(F)F)CC1 | 51.8% (inactive)
COc1ccc(OC)c([C@H]2c3[nH]c4ccccc4c3C[C@H]3C(=O)N(CCCCCCC(=O)NO)CC(=O)N23)c1 | 106% (inactive)
CS(=O)c1nccc(-c2c(-c3ccc(F)c(OCc4ccccc4)c3)nc3sccn23)n1 (centres undefined) | 100% (inactive)

Structure (SMILES) | growth
CC(=O)NC(C)(C)C(=O)N1CCC[C@H]1C(=O)NC(C)(C)C(=O)N[C@@H](C)C(=O)NC(C)(C)C(=O)N[C@@H](C)C(=O)N[C@@H](CCC(N)=O)C(=O)NC(C)(C)C(=O)N[C@H](C(=O)NC(C)(C)C(=O)NCC(=O)N[C@@H](CC(C)C)C(=O)NC(C)(C)C(=O)N1CCC[C@H]1C(=O)N[C@H](C(=O)NC(C)(C)C(=O)NC(C)(C)C(=O)N[C@@H](CCC(N)=O)C(=O)N[C@@H](CCC(N)=O)C(=O)N[C@H](CO)Cc1ccccc1)C(C)C)C(C)C | 49.4% [4.25 µM] (inactive)
C=C(C)[C@@H]1CC[C@]2(C(=O)NCCCN(CCC#N)CCC#N)CC[C@]3(C)[C@H](CC[C@@H]4[C@@]5(C)CCC(=O)C(C)(C)[C@@H]5CC[C@]43C)[C@@H]12 | 97.3% (inactive)
O=C(CN1C(=O)S/C(=C\c2ccccc2)C1=O)Nc1ccc(C(=O)/C=C/c2cc3ccccc3nc2Cl)cc1 | 88.6% (inactive)
N#Cc1c(-c2cccs2)cc(-c2cnccn2)nc1SCC(=O)NNC(=S)Nc1ccc(F)cc1 | 100% (inactive)
CN1CCN(c2nc(-c3cnc4ccccc4n3)cc3ccccc23)CC1 | 75.9% (inactive)
Cc1cc(O)c(=O)cc2c1C[C@H]1CC(C)(C)/C=C/C[C@]3(C)Oc4cc(=O)c(O)cc(C)c4C[C@H]3C[C@H](O)[C@@]1(C)O2 | -0.223% (active)
CC(C)=CCC[C@](C)(O)[C@H]1CC[C@]2(C)[C@@H]1CC[C@@H]1[C@@]3(C)CCC(NC(=O)c4ccccc4C(=O)O)C(C)(C)[C@@H]3CC[C@]12C (some centres undefined) | 93.1% (inactive)
CN1CCN(c2ccc3c(C(N)=O)c(NC(=O)c4ccc(C(C)(C)C)cc4)sc3c2)CC1 | 76.2% (inactive)
COc1ccc(-c2nc(SCC(C)C)nc(N/N=C\c3cccc([N+](=O)[O-])c3)c2C#N)cc1 | 24.8% (inactive)
Cc1cc(F)cc(NS(=O)(=O)c2ccc(-c3cnc(C4CC4)o3)cc2)c1 | 27.8% (inactive)
C/C(=N\NC(=O)CSc1nc2sc3c(c2c(=O)n1-c1ccccc1)CCC(C)C3)c1ccc(Cl)cc1 (centres undefined) | 42.5% (inactive)
COc1ccc(NC(=O)[C@H](C)N)cc1C(=O)Nc1cccc(-c2cc(=O)c3c(OC)c(OC)c(OC)cc3o2)c1 | 76.5% (inactive)
CC[C@H](C)[C@H]1NC(=O)[C@@H]([C@H](O)C(C)C)NC(=O)[C@@H](C)N(C)C(=O)[C@H](C)N(C)C(=O)[C@H](CC(C)C)NC(=O)[C@H](CC(C)C)N(C)C(=O)[C@H](C)N(C)C1=O | 0.788% (active)
IP(CCCSc1n(Cc2ccc3ccccc3c2)c(-c2ccccc2)c(-c2ccccc2)[n+]1Cc1ccc2ccccc2c1)(c1ccccc1)(c1ccccc1)c1ccccc1 | 26.7% (inactive)
N/C(=N\OC(=O)CSc1nc2ccccc2s1)c1ccc(Cl)cc1 | 103% (inactive)
CC(=O)NC(C)(C)C(=O)N[C@@H](C)C(=O)NC(C)(C)C(=O)N[C@@H](C)C(=O)NC(C)(C)C(=O)N[C@@H](C)C(=O)N[C@@H](CCC(N)=O)C(=O)NC(C)(C)C(=O)N[C@H](C(=O)NC(C)(C)C(=O)NCC(=O)N[C@@H](CC(C)C)C(=O)NC(C)(C)C(=O)N1CCC[C@H]1C(=O)N[C@H](C(=O)NC(C)(C)C(=O)NC(C)(C)C(=O)N[C@@H](CCC(N)=O)C(=O)N[C@@H](CCC(N)=O)C(=O)N[C@H](CO)CC1CCCCC1)C(C)C)C(C)C | 48.1% [5 µM] (inactive)
CCOC(=O)C1=C(C)Nc2nnc(Nc3ccccc3)n2C1c1ccccc1 (centres undefined) | 48.9% (inactive)
COc1cc(OC)c(S(N)(=O)=O)cc1C(=O)/C=C/c1ccccc1 | 57.1% (inactive)
CCOC(=O)/C(F)=C/C1CC1C1CCCCC1 (centres undefined) | 104% (inactive)
